# Laboratory results from PubChem BioAssay (EPA / NIEHS).
# Results filed as inconclusive are left out. The source made the active and inactive calls. The calls were made as follows, unless noted: active = hit-call score of the fitted dose curve at least 0.9, where 1 is the maximum; inconclusive = response in the unintended direction; inactive = score below 0.9.
# Experiments:
# [1] = test system: Sodium/Iodide Symporter (NIS), SLC5A5 (gene 6528); assay: CPHEA_Stoker_NIS_Inhibition_RAIU: CPHEA's Radioactive Iodide Uptake (RAIU) Assay for Sodium/Iodide Symporter (NIS) Inhibition, Stoker and Laws Labs (AID 2283841)
# Outline: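 Iodide uptake read as CPM of intracellular 125I (final 329 pM) after 2 h room-temperature exposure in HEPES-buffered HBSS, pH 7.4. Human NIS-expressing HEK293T cells; six concentrations 0.001–100 uM, 0.5% DMSO, normalised to DMSO wells.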
# [2] = CPHEA_Stoker_NIS_Cytotoxicity: Cytotoxicity Assessment for CPHEA's Radioactive Iodide Uptake (RAIU) Assay for Sodium/Iodide Symporter (NIS) Inhibition, Stoker and Laws Labs (AID 2283897);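 as to AC50: active means loss of ATP signal versus DMSO meaning cytotoxicity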
# Outline: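 CellTiter-Glo ATP luminescence gauged viability in HEK293T cells expressing human NIS after 2 h chemical exposure. Concentrations ran 0.001–100 uM in 0.5% DMSO; DMSO served as baseline for the loss-of-signal fit.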
# [3] = CEETOX_H295R_11DCORT_noMTC: CeeTox H295R High-throughput Steroidogenesis Assay for 11-Deoxycortisol (11DCORT), maximum tolerated concentration (MTC) filtered results only (AID 2283911; active = hit-call score of the fitted dose curve at least 0.9, where 1 is the maximum; inactive = score below 0.9); conditions: actives raise or lower the signal
# Outline: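 HPLC-MS/MS read-out of 11-deoxycortisol after MTBE extraction of H295R medium. Cells: forskolin 10 uM pre-stimulation 48 h, chemical 48 h, 0.1% DMSO final. Bidirectional fit vs DMSO baseline; no MTC filtering.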
# [4] = CEETOX_H295R_OHPREG_noMTC: CeeTox H295R High-throughput Steroidogenesis Assay for OH-Pregnenolone (OHPREG), maximum tolerated concentration (MTC) filtered results only (AID 2283912; active = hit-call score of the fitted dose curve at least 0.9, where 1 is the maximum; inactive = score below 0.9); conditions: actives raise or lower the signal
# Outline: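 H295R cells prestimulated 48 h with 10 uM forskolin, then exposed 48 h to compound (0.1% DMSO). 17alpha-hydroxypregnenolone in medium measured by MTBE extraction and HPLC-MS/MS; bidirectional fit vs DMSO, concentrations not MTT/MTC-filtered.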
structure (smiles),measurement,setting,value
O=C1C(Cl)=C(Cl)C(=O)c2ccccc21,AC50,[1],9.92 µM (active)
same,AC50,[2],50 µM (active)
O=C(OC1CCCCC1)c1ccccc1C(=O)OC1CCCCC1,outcome,[1],inactive
same,outcome,[2],inactive
same,AC50,[3],2.24 µM (active)
same,AC50,[4],2.11 µM (active)
Clc1ccc(COC(Cn2ccnc2)c2ccc(Cl)cc2Cl)cc1 (stereo not drawn),AC50,[1],11.7 µM (active)
same,AC50,[2],72.6 µM (active)
Cc1ccccc1C(=O)Nc1cccc(OC(C)C)c1,outcome,[1],inactive
same,outcome,[2],inactive
CC(=O)[O][Hg][c]1ccccc1,AC50,[1],50 µM (active)
same,AC50,[2],9.92 µM (active)
CC(C)c1cccc(C(C)C)c1O,outcome,[1],inactive
same,outcome,[2],inactive
CCN1CCC2(CC1)COc1cc3c(cc12)N(C(=O)c1ccc(-c2ccc(-c4nnc(C)o4)cc2C)cc1)CC3,AC50,[1],72.8 µM (active)
same,AC50,[2],8.43 µM (active)
CC(C)(c1ccc(OCC2CO2)cc1)c1ccc(OCC2CO2)cc1 (stereo not drawn),outcome,[1],inactive
same,outcome,[2],inactive
COP(=S)(OC)Oc1ccc(Sc2ccc(OP(=S)(OC)OC)cc2)cc1,outcome,[1],inactive
same,outcome,[2],inactive
CCC(C)(C)c1ccc(O)c(C(C)(C)CC)c1,outcome,[1],inactive
same,AC50,[2],9.92 µM (active)
CCC1(c2ccc(N)cc2)CCC(=O)NC1=O (stereo not drawn),outcome,[3],inactive
same,outcome,[4],inactive
Cn1sc(Cl)cc1=O,outcome,[1],inactive
same,outcome,[2],inactive
same,outcome,[3],inactive
same,outcome,[4],inactive
